MITF inh = inhibitors of human MITF. AlphaScreen MITF homodimerization, bead proximity signal. AID 1259374. O75030. inhibition, % at 2.6 µM. 650,000 compounds, 0.91% hits; in the data active = inhibition above about 50%
Target sequence (O75030 whole entry, looked up): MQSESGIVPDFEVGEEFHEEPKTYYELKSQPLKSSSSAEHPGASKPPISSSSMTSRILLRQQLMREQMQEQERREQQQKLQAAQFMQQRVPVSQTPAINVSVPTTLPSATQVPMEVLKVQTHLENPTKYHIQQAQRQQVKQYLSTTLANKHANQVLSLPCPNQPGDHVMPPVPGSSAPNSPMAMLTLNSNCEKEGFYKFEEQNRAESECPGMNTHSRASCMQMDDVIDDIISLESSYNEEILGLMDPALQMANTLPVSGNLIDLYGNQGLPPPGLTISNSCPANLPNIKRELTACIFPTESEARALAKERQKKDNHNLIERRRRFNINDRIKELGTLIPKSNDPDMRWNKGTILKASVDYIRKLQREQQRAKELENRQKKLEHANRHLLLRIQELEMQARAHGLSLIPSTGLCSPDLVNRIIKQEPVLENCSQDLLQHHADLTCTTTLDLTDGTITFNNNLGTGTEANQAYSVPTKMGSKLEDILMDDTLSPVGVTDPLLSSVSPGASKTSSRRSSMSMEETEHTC
GPR151 activ = activators of human GPR151 | 650,000 compounds, 1% hits | Q8TDV0 | AID 1508602 | PathHunter beta-arrestin GPR151 cells, luminescence | activation, % at 11.2 µM; in the data active = activation above about 4.9%
TEAD-YAP block = TEAD-YAP interaction inhibition; HEK-TIYL cells, TEAD-Gal4/YAP UAS-luciferase luminescence; inhibition, % at 9.12 µM; 640,000 compounds, 1.4% hits; AID 1259422; in the data active = inhibition above about 32%
FBW7 act = human FBW7 E3 ligase activation, primary screen; Q969H0; AlphaScreen FBW7–phospho-cyclin E peptide binding, activator screen; 650,000 compounds, 0.13% hits; normalized activity (activation), % at 26.1 µM; AID 1259310; in the data active = normalized activity above about 1.9%;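 note: purified mutant Fbw7 with reduced substrate affinity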
MITF inh conf = confirmation of human MITF inhibitors; inhibition, % at 2.6 µM; AlphaScreen MITF homodimerization, biotin/His-MITF beads; shares compounds with MITF inh; AID 1259372; 4,700 compounds, 16% hits;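 active = inhibition above a cutoff derived from the DMSO control wells, cut at about 28% in these data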;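 note: inhibitors lower the bead chemiluminescence by keeping MITF from dimerizing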
AS interf ctr = optically interferes with AlphaScreen signal; shares compounds with MITF inh; LysRS AlphaScreen counterscreen, signal interference, triplicate; inhibition, % at 2.6 µM; 4,700 compounds, 7.6% hits; AID 1259376;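 active = inhibition above a cutoff derived from the DMSO control wells, cut at about 30% in these data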
Of the large screens only hits and unclear results are named; the others gave an inactive call (follow-up assays come after a bar, where shown). Rows were chosen to be rich in hits. Some 3.5% of all compounds tested hit in one or more screens of this group.

CCCCc1c(C)c(C#N)c2nc3ccccc3n2c1N1CCC(C)CC1	MITF inh 53 | MITF inh conf inactive | AS interf ctr inactive
Cc1cc(NC2CCCCC2)nc(-c2ccccc2O)n1	MITF inh 79 | MITF inh conf inactive | AS interf ctr inactive
CCOc1cc(CN2CCN(Cc3ccc(Cl)cc3)CC2)ccc1OC	MITF inh 61 | MITF inh conf inactive | AS interf ctr inactive
CC1=CC(C)(C)N2C(=O)/C(=C3\SC(=O)NC3=O)c3cc(C)cc1c32	none
Cc1ccc(C(=O)O)cc1-c1ccc(/C=C2/SC(=O)NC2=O)o1	none
CN(C)C(=O)C(=O)c1c[nH]c2ccc(Nc3cc(Nc4ccccn4)c(C(F)(F)F)cn3)cc12	none
CC1(C)C(c2cccs2)=[N+]([O-])C2(CCCCCC2=O)N1O (configuration not stated)	none
Cc1ccc(NC(=O)CN(C)CC(=O)Nc2ccccc2Oc2ccccc2)cc1	MITF inh 91 | MITF inh conf inactive | AS interf ctr inactive
CCN1C(=O)CC(C(=O)Nc2ccc(C(=O)O)cc2)SC1=Nc1ccc2c(c1)OCO2 (configuration not stated)	none
FC(F)(F)c1ccccc1CN1CCN(Cc2ccccc2C(F)(F)F)CC1	MITF inh 70.3 | MITF inh conf inactive | AS interf ctr inactive
O=C(COc1ccc(Cl)cc1)N(Cc1cccs1)C1CCS(=O)(=O)C1 (configuration not stated)	none
CCC(C)c1ccccc1OCCN1CCOCC1 (configuration not stated)	MITF inh 83.6 | MITF inh conf inactive | AS interf ctr inactive
COc1ccc(F)cc1S(=O)(=O)Nc1ccc2nc(C)n(-c3ccc(Cl)cc3)c(=O)c2c1	none
CCC(C)c1ccccc1OCCCN1CCN(C)CC1 (configuration not stated)	MITF inh 60 | MITF inh conf inactive | AS interf ctr inactive
COc1ccc(C2C(C#N)=C(N)N(c3ccc(OC)cc3)C3=C2C(=O)CCC3)cc1 (configuration not stated)	none
COc1ccc(-n2c(C)cn3c4c(=O)n(CCc5ccccc5)c(=O)n(C)c4nc23)cc1	none
O=C(Cn1c(=S)[nH]c2ccccc2c1=O)N(CCO)Cc1ccccc1	MITF inh 63.0 | MITF inh conf inactive | AS interf ctr inactive
COc1cc(CN2CCC(N3CCCC3)CC2)cc(OC)c1OC	MITF inh 58 | MITF inh conf inactive | AS interf ctr inactive
Cc1cccc(C)c1NC(=O)C(Cc1c[nH]c2ccccc12)NC(=O)OC(C)(C)C (configuration not stated)	MITF inh 62.6 | MITF inh conf inactive | AS interf ctr inactive
C=CCc1cc(C)ccc1OCCCN1CCCC1	MITF inh 55 | MITF inh conf inactive | AS interf ctr inactive
O=[N+]([O-])c1ccc(CN2CCN(c3ccc(Cl)cc3)CC2)o1	MITF inh 58.8 | MITF inh conf inactive | AS interf ctr inactive
Cc1ccccc1CS(=O)(=O)CC1Nc2ccc(C(=O)NCc3cccs3)cc2NC1=O (configuration not stated)	none
COc1ccc(CCn2c(SCC(=O)c3ccc(Cl)cc3)nc3ccccc3c2=O)cc1OC	none
O=C(Nc1ccc(O)cc1)c1cc(S(=O)(=O)N2CCCC2)ccc1Cl	MITF inh 70.5 | MITF inh conf inactive | AS interf ctr inactive
COc1ccc2c(c1)OC(C)CN(Cc1nc[nH]c1C)C2 (configuration not stated)	none
CCCC(=O)NC(c1ccc(Cl)cc1)c1ccc2cccnc2c1O (configuration not stated)	TEAD-YAP block 88.4
Cn1c(=NC(=O)c2ccc(S(=O)(=O)N3CCCCCC3)cc2)sc2cc(F)ccc21	none
Cc1ccc(C)c(NC(=O)c2cc(S(=O)(=O)NCc3ccc(F)cc3)ccc2F)c1	none
COc1cccc(CN2CCN(Cc3ccc(C)cc3)CC2)c1OC	MITF inh 76 | MITF inh conf inactive | AS interf ctr inactive
CNC(=O)c1ccc(-c2ccc(Cl)cc2)nc1N(C)C	none
COc1cc(OC)c(OC)cc1CN1CCN(Cc2cc(OC)c(OC)cc2Br)CC1	MITF inh 72 | MITF inh conf inactive | AS interf ctr inactive
CCCc1cc(=O)oc2c(C)c(OCC(C)=O)ccc12	none
COC(=O)C(NCC(=O)NCc1ccc(Cl)cc1)C(C)C (configuration not stated)	MITF inh 65.6 | MITF inh conf inactive | AS interf ctr inactive
COc1ccc(CN2CCN(C3CCCC3)CC2)cc1Br	none
COc1ccc(N(CC(=O)Nc2ccccc2C(F)(F)F)S(C)(=O)=O)cc1	none
O=C(O)C1CC(O)CN1S(=O)(=O)c1ccc(Cl)c(Cl)c1 (configuration not stated)	MITF inh 65 | MITF inh conf inactive | AS interf ctr inactive
COc1ccc(OC)c(CN(CCCN(C)C)CCCN(C)C)c1	MITF inh 59.5 | MITF inh conf inactive | AS interf ctr inactive
C=CC1=C(C(=O)O)N2C(=O)[C@@H](NC(=O)/C(=N\O)c3csc(N)n3)[C@H]2SC1 (stereo in doubt)	MITF inh 59 | MITF inh conf 59 | AS interf ctr 46
NC(=O)c1nc(-c2cccc(Br)c2)nc2c1[nH]c(=O)n2-c1ccc(F)cc1	none
COc1ccc(-c2cc(C(F)(F)F)n3nc(C(=O)N4CCC(C)CC4)cc3n2)cc1	none
C=CCc1ccc(OCCN2CCN(CC)CC2)c(OC)c1	MITF inh 71 | MITF inh conf inactive | AS interf ctr inactive
O=C(Nc1nc(-c2cc3ccccc3oc2=O)cs1)c1cc(Cl)ccc1Cl	none
Cc1ccccc1CN1CCN(C2CCCCCC2)CC1	MITF inh 68.8 | MITF inh conf inactive | AS interf ctr inactive
CC(Oc1ccccc1)C(=O)Nc1cc(Cl)ccc1C(=O)O (configuration not stated)	none
CCOC(=O)C1CCN(Cc2c(Cl)cccc2Cl)CC1	none
O=C(NCc1cnn(-c2ccccc2)n1)C1CC(Cc2ccccc2)=NO1 (configuration not stated)	none
C=CCNC1CCN(c2ccc(NC(=O)c3ccc(OC)cc3)cc2)CC1	MITF inh 60.2 | MITF inh conf inactive | AS interf ctr inactive
O=C(O)CCN1C(=O)/C(=C\c2cccc(O)c2)SC1=S	none
CCN1CCN(CC(=O)c2ccc(Cl)s2)CC1	MITF inh 74 | MITF inh conf inactive | AS interf ctr inactive
COc1ccc(CN2CCN(C3CCC(C)CC3)CC2)cc1 (configuration not stated)	MITF inh 73 | MITF inh conf inactive | AS interf ctr inactive
Cc1ccc(-c2nc(CS(=O)(=O)CC(=O)NCCCc3ccccc3)c(C)o2)cc1	none
CCCCc1nc(SCc2cccnc2)c2c(=O)n(C)c(=O)n(C)c2n1	none
Cc1nc(N2CCCCC2)c2ccsc2n1	MITF inh 92 | MITF inh conf inactive | AS interf ctr inactive
COc1cc(CN2CCN(C3CCCCC3C)CC2)cc(OC)c1OC (configuration not stated)	MITF inh 74 | MITF inh conf inactive | AS interf ctr inactive
CC1(C)CC(=O)C(C=NC2CCCCCCC2)=C(O)C1	none

Screening data deposited in PubChem BioAssay by The Scripps Research Institute Molecular Screening Center.
